In PubChem BioAssay (NCATS):
Results filed as inconclusive are left out. Activity calls are given as the source filed them. Calls follow the shape of the dose curve; as a rule, active = well fitted inhibition curve with a large enough effect; inconclusive = small, poorly fitted or top-dose-only effect; inactive = flat fitted curve, though single readings scatter.

Legend:
Test in all cases: qHTS profiling for inhibitors of Plasmodium falciparum proliferation (AID 504749); also: nearly all actives have a fitted effect of over 60% in size
Conditions in all cases: P. falciparum in erythrocytes, SYBR Green DNA, 72 h; series mostly up to 28.7 µM
CP237 = test system: CP237
In short: (§1)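 Readout was DNA-dye fluorescence from lysed cultures, ex 485/em 535 nm. Parasitized red cells had grown 72 h with compound; data scaled between 0.29 uM artemisinin and DMSO wells and corrected using vehicle-only plates.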

CP260 = test system: CP260
In short: as §1

CP262 = test system: CP262
In short: as §1

CP286 = test system: CP286
In short: as §1

CP192 = test system: CP192
In short: as §1

CP194 = test system: CP194
In short: as §1

CP201 = test system: CP201
In short: as §1

CP203 = test system: CP203
In short: as §1

CP211 = test system: CP211
In short: as §1

CP215 = test system: CP215
In short: as §1

CP217 = test system: CP217
In short: as §1

CP238 = test system: CP238
In short: as §1

CP247 = test system: CP247
In short: as §1

CP250 = test system: CP250
In short: as §1

CP252 = test system: CP252
In short: as §1

CP256 = test system: CP256
In short: as §1

CP265 = test system: CP265
In short: as §1

CP266 = test system: CP266
In short: as §1

CP268 = test system: CP268
In short: as §1

CP269 = test system: CP269
In short: as §1

Measured: Potency
Potency is read from the fitted curve at half-maximal effect.

Nc1ccc2cc3ccc(N)cc3nc2c1
inactive: CP262
active: CP237 12.6 µM | CP260 8.91 µM | CP286 3.55 µM

O=C(Nc1ccc(Cl)cc1)Nc1ccc(Cl)c(Cl)c1
active: CP192 9.53 µM | CP194 6.01 µM | CP201 7.57 µM | CP203 4.26 µM | CP211 6.01 µM | CP215 6.75 µM | CP217 2.24 µM | CP237 2 µM | CP238 3.55 µM | CP247 3.98 µM | CP250 3.16 µM | CP252 3.55 µM | CP256 2.24 µM | CP260 2 µM | CP262 5.36 µM | CP265 3.55 µM | CP266 8.49 µM | CP268 4.26 µM | CP269 6.01 µM | CP286 2.24 µM

Nc1ncnc2nc[nH]c12
inactive: CP192 | CP194 | CP201 | CP203 | CP211 | CP215 | CP217 | CP237 | CP238 | CP247 | CP250 | CP252 | CP256 | CP260 | CP262 | CP265 | CP266 | CP268 | CP269 | CP286

Nc1c2ccccc2nc2ccccc12
inactive: CP262
active: CP192 12 µM | CP237 8.91 µM | CP238 10 µM | CP247 10 µM | CP252 10 µM | CP256 11.2 µM | CP260 7.94 µM | CP266 13.5 µM | CP268 13.5 µM | CP269 13.5 µM | CP286 5.01 µM

CCCCCCCCCCCCCCCC[n+]1ccccc1
active: CP192 7.57 µM | CP194 6.75 µM | CP201 7.57 µM | CP203 9.53 µM | CP211 6.75 µM | CP215 13.5 µM | CP217 5.62 µM | CP237 7.94 µM | CP238 7.08 µM | CP247 5.62 µM | CP250 6.31 µM | CP252 6.31 µM | CP256 8.91 µM | CP260 3.98 µM | CP262 3.38 µM | CP265 8.91 µM | CP266 13.5 µM | CP268 9.53 µM | CP269 5.36 µM | CP286 2.51 µM

O=[N+]([O-])c1ccc(O)c2ncccc12
active: CP247 11.2 µM | CP252 8.91 µM | CP262 12 µM

CCCCCCCCCCCCCC[N+](C)(C)C
active: CP192 6.01 µM | CP194 6.75 µM | CP201 12 µM | CP203 6.75 µM | CP211 6.01 µM | CP215 8.49 µM | CP217 8.91 µM | CP237 5.01 µM | CP238 3.98 µM | CP247 3.98 µM | CP250 5.62 µM | CP252 7.08 µM | CP256 7.94 µM | CP260 3.98 µM | CP262 4.78 µM | CP265 8.91 µM | CP266 10.7 µM | CP268 8.49 µM | CP269 5.36 µM | CP286 2.51 µM

CN1CCC(Nc2ncc3ncnc(Nc4ccc(F)c(Cl)c4)c3n2)CC1
inactive: CP262
active: CP217 11.2 µM | CP252 7.94 µM | CP286 11.2 µM

CN1CCCN(C(c2ccccc2)c2ccc(Cl)cc2)CC1 (configuration not stated)
active: CP217 14.1 µM | CP237 11.2 µM | CP247 11.2 µM | CP250 12.6 µM | CP256 10 µM | CP260 10 µM | CP265 5.01 µM | CP286 11.2 µM
inactive: CP262

O=S(=O)(O)c1ccc2nc(-c3ccccc3)[nH]c2c1
inactive: CP192 | CP194 | CP201 | CP203 | CP211 | CP215 | CP217 | CP237 | CP238 | CP247 | CP250 | CP252 | CP256 | CP260 | CP262 | CP265 | CP266 | CP268 | CP269 | CP286

CCCCCCCCCCCCCCCC[N+](C)(C)Cc1ccccc1
active: CP192 9.53 µM | CP194 12 µM | CP201 12 µM | CP211 10.7 µM | CP215 9.53 µM | CP217 3.16 µM | CP237 3.55 µM | CP238 0.891 µM | CP247 2.24 µM | CP250 2.51 µM | CP252 3.16 µM | CP256 3.98 µM | CP260 2 µM | CP262 4.78 µM | CP265 3.98 µM | CP266 9.53 µM | CP268 12 µM | CP269 7.57 µM | CP286 2.82 µM

CC(NCCC(c1ccccc1)c1ccccc1)c1ccccc1 (configuration not stated)
inactive: CP262
active: CP194 15.1 µM | CP217 8.91 µM | CP237 10 µM | CP247 7.94 µM | CP252 10 µM | CP256 12.6 µM | CP260 10 µM | CP268 13.5 µM | CP269 16.9 µM | CP286 3.98 µM
